Some test systems named below: KIT-autoinhibited; KIT; LATS1; LATS2; LCK; LIMK1; LIMK2; LRRK2; LTK; LYN; MAK; MAP3K15; MAP3K1; MAP3K2; MAP3K3; MAP3K4.
Holding throughout (details): concentration: 1 μM, replicates: in singlicate; n = 1
The next test has as its system T1, JNK3.
T1 construct: gene MAPK10

For a further test, the system named is T2, LKB1.
T2 construct: gene STK11

For another test, the system named is T3, LOK.
T3 construct: gene STK10

The test system of the next test is T4, LZK.
T4 construct: gene MAP3K13

SMILES strings stand for the structures.
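Further: KINOMEscan kinase panel screen.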

For `Cc1nccc(-c2c(-c3ccc(F)cc3)ncn2CCCN2CCOCC2)n1.Cl` [SB-282975], the “%Inh” value stood at 43% in the test on JNK3; 9% in the test on KIT-autoinhibited; 0% in the test with KIT; 0% in the test on LATS1; 0% in the test on LATS2; 27% in the test on LCK. Also, the “%Inh” value is on record as 11% with LIMK1; 10% in the test on LIMK2; 0% with LKB1; 9% in the test with LOK; 0% in the test on LRRK2; 30% with LTK. Moreover, the “%Inh” value is 9% with LYN; 0% in the test with LZK; 25% with MAK; 28% in the test with MAP3K15; 20% with MAP3K1; 17% with MAP3K2. The figures for the “%Inh” value with MAP3K3 and with MAP3K4 were 19% and 22%, respectively.

As to `CC(=O)c1c(C)c2cnc(Nc3ccn(C)n3)nc2n(C2CCCC2)c1=O`, the “%Inh” value with JNK3 was 0%; in the test on KIT-autoinhibited, 0%; in the test with KIT, 0%; in the test with LATS1 it was 0%; with LATS2 it was 4%; with LCK, 8%. Moreover, the “%Inh” value is listed as 23% in the test with LIMK1; 0% in the test on LIMK2; 0% in the test on LKB1; 15% in the test on LOK; 0% with LRRK2; 0% in the test with LTK. Also, the “%Inh” value turned out to be 10% with LYN; 0% with LZK; 0% in the test on MAK; 0% in the test with MAP3K15; 0% in the test with MAP3K1; 0% in the test with MAP3K2. Besides, the “%Inh” value in the test on MAP3K3 and with MAP3K4 was 0% each time.

Turning to `CNc1nc(-c2ccc3c(N)n[nH]c3c2)cc(N2C[C@@H](C(=O)NC3CCCCC3)OC[C@H]2C)n1` [GSK2375584], the “%Inh” value in the test on JNK3 amounted to 0%; with KIT-autoinhibited it was 7%; in the test with KIT, 20%; in the test on LATS1, 0%; in the test with LATS2, 15%; with LCK, 19%. Also, the “%Inh” value in the test on LIMK1 came out at 8%; in the test with LIMK2, 24%; in the test on LKB1 it was 0%; with LOK, 0%; with LRRK2 it was 0%; in the test on LTK, 0%. Also, the “%Inh” value was determined as 0% with LYN; 35% in the test with LZK; 0% with MAK; 0% in the test on MAP3K15; 0% in the test on MAP3K1; 0% with MAP3K2. Moreover, the “%Inh” value with MAP3K3 and in the test on MAP3K4 was 0% each time.

Take `COc1cccc(NC(=O)Nc2ccc(C)c(-c3ccc(C(=O)Nc4ccncc4)cc3)c2)c1` [GSK1398474]: the “%Inh” value in the test with JNK3 was determined as 26%; in the test on KIT-autoinhibited it was 0%; in the test on KIT, 99.8%; in the test with LATS1, 0%; with LATS2, 5%; in the test with LCK, 43%. The “%Inh” value came to 11% in the test with LIMK1; 8% in the test with LIMK2; 0% with LKB1; 0% with LOK; 0% in the test on LRRK2; 23% in the test on LTK. For the same compound, the “%Inh” value in the test on LYN was 97.9%; with LZK, 0%; with MAK it was 100%; in the test with MAP3K15, 0%; in the test on MAP3K1, 13%; in the test with MAP3K2, 0%. Further, the “%Inh” value in the test on MAP3K3 is 0%; in the test on MAP3K4, 20%.

`Fc1ccc(-c2nc[nH]c2-c2ccncc2)cc1` [SB-217360]: the “%Inh” value was 98.6% in the test on JNK3; 21% in the test with KIT-autoinhibited; 0% in the test on KIT; 0% in the test with LATS1; 0% with LATS2; 25% in the test with LCK. In addition, the “%Inh” value with LIMK1 stood at 0%; in the test on LIMK2, 0%; in the test on LKB1 it was 0%; with LOK it was 16%; in the test with LRRK2 it was 0%; in the test on LTK, 0%. Moreover, the “%Inh” value is on record as 0% with LYN; 0% in the test on LZK; 5% with MAK; 3% with MAP3K15; 0% in the test with MAP3K1; 18% in the test with MAP3K2. For the same compound, the “%Inh” value in the test on MAP3K3 and in the test on MAP3K4 was 0% each time.

For `O=C(Nc1n[nH]c2nc(-c3cccs3)c(Br)cc12)C1CCCC1` [SB-743341], the “%Inh” value is listed as 46% with JNK3; 13% in the test on KIT-autoinhibited; 36% in the test on KIT; 20% in the test with LATS1; 0% with LATS2; 38% in the test with LCK. Besides, the “%Inh” value with LIMK1 is 2%; in the test on LIMK2, 15%; with LKB1 it was 0%; in the test on LOK, 26%; with LRRK2 it was 28%; with LTK, 17%. The “%Inh” value with LYN came out at 0%; in the test on LZK it was 36%; with MAK it was 77%; with MAP3K15, 32%; in the test on MAP3K1 it was 49%; with MAP3K2, 5%. Besides, the “%Inh” value is reported as 28% in the test on MAP3K3 and 0% in the test on MAP3K4.

Consider `COc1cc2ncnc(Nc3cccc(Br)c3)c2cc1OC.Cl` [GI230329], for which the “%Inh” value is reported as 0% in the test with KIT-autoinhibited; 10% in the test on KIT; 0% in the test on LATS1; 0% with LATS2; 66% in the test with LCK; 0% with LIMK1. Moreover, the “%Inh” value in the test with LIMK2 is recorded as 0%; in the test with LKB1, 10%; in the test with LOK, 36%; with LRRK2, 0%; in the test on LTK, 0%; in the test with LYN it was 67%. In addition, the “%Inh” value with LZK was 38%; in the test with MAK, 34%; in the test with MAP3K15, 0%; in the test with MAP3K1, 2%; in the test with MAP3K2, 33%; in the test on MAP3K3 it was 29%. Besides, in the test with MAP3K4, the “%Inh” value is 4%.

Take `O=C(Nc1n[nH]c2nc(-c3ccco3)c(Br)cc12)C1CCN(Cc2ccccc2)C1.O=C(O)[C@H](O)[C@@H](O)C(=O)O` (stereo not shown) [SB-742034]: the “%Inh” value with JNK3 came out at 13%; in the test on KIT-autoinhibited it was 7%; in the test with KIT, 22%; in the test on LATS1 it was 0%; with LATS2, 0%; in the test on LCK it was 5%. The “%Inh” value in the test with LIMK1 came out at 0%; in the test on LIMK2, 0%; with LKB1, 37%; with LOK, 0%; in the test with LRRK2, 0%; in the test with LTK, 11%. For the same compound, the “%Inh” value amounted to 2% in the test with LYN; 0% in the test on LZK; 25% with MAK; 12% in the test with MAP3K15; 18% with MAP3K1; 21% with MAP3K2. Besides, the figures for the “%Inh” value in the test on MAP3K3 and with MAP3K4 were 24% and 0%, respectively.

Consider `COc1cccc(C2=C(Nc3cc(Cl)c(O)c(Cl)c3)C(=O)NC2=O)c1` [SB-390767], for which the “%Inh” value in the test with JNK3 came to 15%; with KIT-autoinhibited it was 0%; in the test with KIT, 0%; in the test on LATS1 it was 1%; in the test with LATS2, 0%; in the test on LCK, 0%. For the same compound, the “%Inh” value in the test with LIMK1 was determined as 31%; with LIMK2, 0%; in the test on LKB1, 0%; in the test on LOK it was 0%; in the test with LRRK2, 55%; in the test on LTK, 96.8%. The “%Inh” value in the test with LYN worked out at 0%; in the test with LZK, 0%; in the test with MAK, 4%; in the test with MAP3K15, 0%; in the test with MAP3K1, 12%; in the test with MAP3K2, 0%. Also, the “%Inh” value was found to be 0% in the test on MAP3K3 and 7% in the test with MAP3K4.

With `CNc1cc(-c2ccc3c(N)n[nH]c3c2)nc(N)n1` [GSK2224810], the “%Inh” value in the test with JNK3 came to 0%; in the test with KIT-autoinhibited, 0%; in the test on KIT, 19%; in the test with LATS1 it was 0%; in the test with LATS2 it was 20%; in the test on LCK, 0%. Besides, the “%Inh” value turned out to be 0% in the test with LIMK1; 9% with LIMK2; 0% in the test with LKB1; 0% in the test with LOK; 0% in the test with LRRK2; 0% in the test on LTK. Moreover, the “%Inh” value in the test on LYN is reported as 0%; in the test on LZK, 18%; with MAK, 0%; in the test with MAP3K15, 0%; in the test on MAP3K1, 0%; in the test with MAP3K2, 0%. For the same compound, the “%Inh” value with MAP3K3 and in the test with MAP3K4 was 0% in each case.

For the origin of these results see publication PMC5540273 (PLoS ONE, 2017).
